Compound activity deposited in PubChem BioAssay by National Center for Advancing Translational Sciences (NCATS).
Coupling enz – counter-screen for Giardia aldolase inhibitors: coupling enzyme system | activity change, negative = inhibition, % at 58.2 µM, hits read low | coupling enzyme system counterscreen, AmpLite Red fluorescence | AID 2472 | hit rate 0.67% among 290,000; in the data active means activity change below about -30%
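Counterscreen lacking aldolase: glyceraldehyde-3-phosphate coupling-enzyme reagent preincubated 10 min at RT with compound (at 57.5 uM final), then substrate/coupling system with AmpLite Red added; fluorescence read at 525/598 nm after 20 min RT.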
RORgamma inh – ROR gamma (mouse) transcription inhibition; hit rate 5.4% among 310,000; Potency, µM (highest dose often 53.6 µM), usual class: inhibitors; AID 2551; Drosophila S2 Gal4-RORgamma UAS-luciferase reporter, 20 h; further: nearly all actives have a fitted effect of over 60% in size
Target sequence (P51450 whole entry, looked up, the tested form may be a part): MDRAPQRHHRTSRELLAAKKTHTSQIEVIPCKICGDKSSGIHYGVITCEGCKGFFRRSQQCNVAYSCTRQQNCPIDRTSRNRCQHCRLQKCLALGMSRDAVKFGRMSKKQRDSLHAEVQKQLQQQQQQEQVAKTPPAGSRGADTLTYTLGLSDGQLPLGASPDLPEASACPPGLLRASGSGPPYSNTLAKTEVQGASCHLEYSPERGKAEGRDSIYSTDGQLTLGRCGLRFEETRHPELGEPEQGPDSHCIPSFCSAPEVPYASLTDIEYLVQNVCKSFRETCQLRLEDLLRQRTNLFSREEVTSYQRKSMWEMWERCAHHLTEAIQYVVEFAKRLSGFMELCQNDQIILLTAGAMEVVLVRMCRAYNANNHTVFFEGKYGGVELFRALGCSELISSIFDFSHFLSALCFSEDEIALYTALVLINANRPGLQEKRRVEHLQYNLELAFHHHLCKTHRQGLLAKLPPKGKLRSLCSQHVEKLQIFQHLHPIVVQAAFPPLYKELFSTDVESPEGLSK
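Drosophila S2 cells stably expressing Gal4-DBD/mouse RORγ fusion under metallothionein promoter plus UAS-luciferase; compound 1 h, then 700 uM CuSO4 induction for 20 h at ambient temperature; inhibition read as reduced luminescence.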
VP16 counter – Gal4-VP16 reporter inhibition counter-screen; AID 2546; Drosophila S2 Gal4-VP16 UAS-luciferase, luminescence, 20 h; hit rate 3.5% among 310,000; Potency, µM (highest dose often 53.6 µM), most hits filed as inhibitors;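 further: Gal4-VP16 expression switched on by copper sulfate through the metallothionein promoter; nearly all actives have a fitted effect of over 50% in size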
rTrxR1 inhibitor – inhibitors of rat thioredoxin reductase 1 | O89049 | recombinant rTrxR1, NADPH fluorescence consumption, selenite substrate | Potency, µM (highest dose often 114 µM), most hits filed as inhibitors | hit rate 1% among 390,000; further: nearly all actives have a fitted effect of over 65% in size
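Rat TrxR1 (90 nM in the dispensed reagent) was pre-reduced with 400 uM NADPH for 5 min at room temperature, then incubated with compound for 15 min. After 400 uM selenite was added, NADPH fluorescence (Ex 340/Em 450 nm) was followed for 8 min.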
TrxR1 substrate – substrates of rat thioredoxin reductase 1. purified TrxR1 substrate turnover, NADPH consumption readout. hit rate 0.01% among 390,000. AID 588456. Potency, µM (top dose mostly 114 µM). O89049; further: nearly all actives have a fitted effect of over 50% in size
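Rat TrxR1, dispensed at 90 nM, was prereduced with 400 uM NADPH (final) for 5 min at ~22 deg C, then incubated with compound 15 min before 400 uM selenite. A first-read NADPH fluorescence drop versus no-compound background flagged substrates.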
GALK inh – inhibitors of human galactokinase | P51570 | Potency, µM (top dose mostly 57.5 µM), hits mostly inhibitors | Purified GALK, Kinase-Glo residual ATP luminescence | hit rate 0.007% among 270,000
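GALK at 5 nM final was combined with compound, 35 uM ATP and 100 uM galactose in HEPES pH8.0 with MgCl2 and DTT. The reaction ran one hour at room temperature before luminescent ATP detection.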
Numbers stand for hits; i = inactive; ? = inconclusive; nt = no result given; [ ] = remark or other dose. Most compounds without a hit are left out; they make up all but 5.9% or so of the library. Unless noted, the call rests on the fitted dose curve; in most records, active means well fitted curve in the direction sought with a large enough effect; inconclusive means small, poorly fitted or top-dose-only effect, or another doubt; inactive means no such curve, though single readings can be large; an effect the other way counts as inactive or inconclusive.

SMILES	Coupling enz	RORgamma inh	VP16 counter	rTrxR1 inhibitor	TrxR1 substrate	GALK inh
Cc1ccccc1Nc1nc(N)nc(CSc2nnc(-c3ccccc3)n2C)n1	i	i	i	i	i	i
Cc1ccc(N2C(=O)[C@@H]3CSC(c4ccc(C(F)(F)F)cc4)N3C2=O)cc1 (stereo partly specified)	nt	nt	nt	i	i	nt
Cc1ccc(/C=C/C(=O)Nc2nc(-c3cccs3)ns2)cc1	nt	nt	nt	i	i	nt
O=C(NC(=S)NC1CC1)c1cccnc1	i	5.6µM	?	i	i	i
COc1ccccc1NC(=O)CSC1CC(=O)N(c2ccc3c(c2)OCO3)C1=O (stereo unspecified)	i	5.6µM	5µM	i	i	i
COc1ccc(C(=O)Nc2ccc3c(c2)CCCN3S(=O)(=O)c2ccc(C)cc2)cc1	nt	nt	nt	i	i	nt
CCn1c(C)nc2cc(C(=O)N/N=C(\C)c3ccccc3O)ccc21	i	0.63µM	0.63µM	i	i	i
CN(C)CCC(=O)C(Cc1ccccc1)c1ccccc1 (stereo unspecified)	nt	nt	nt	0.251µM	i	nt
CC(C)(C)c1ccc(CN2CCN([C@H](c3ccccc3)c3ccc(Cl)cc3)CC2)cc1	nt	i[10 µM]	i	nt	nt	nt
O=C(O)CC(NC(=O)c1cccc(F)c1)c1ccc(OC2CCCC2)cc1 (stereo unspecified)	i	i	i	i	i	i
COc1cc(CNc2ccc(O)cc2)cc(Br)c1OCc1ccccc1F	-57.1	i	?	20µM	i	i
COc1ccccc1C(c1nnnn1C1CCCC1)N1CCN2CCCC2C1 (stereo unspecified)	i	i	i	i	i	i
CCC(=O)Nc1c(C(=O)N2CCN(c3ccccn3)CC2)cnn1-c1ccc(C)cc1	i	?	i	i	i	nt
CC1=NN(c2cccc(C(=O)O)c2)C(=O)/C1=C\C=C/c1ccccc1	i	1.1µM	3.5µM	i	i	i
COc1ccc(C(=O)NCc2nnc(SCC(=O)Nc3nc4ccccc4s3)o2)cc1	i	11.2µM	11.2µM	i	i	i
O=C(CCCCCn1c(=O)[nH]c2ccsc2c1=O)NCc1ccc2c(c1)OCO2	i	i	i	i	i	i
O=C(Nc1ccc(C(=O)N2CCC(N3CCOCC3)CC2)cc1)c1ccc(Br)o1	nt	nt	nt	?	i	nt
CC(=O)Nc1ccc(S(=O)(=O)c2cc(O)ccc2O)cc1	i	?	i	17.8µM	i	i
COc1ccc(/C=C(/C(=O)c2cccs2)N2C=CC=CC2=C(C#N)C#N)cc1	i	2.2µM	2.8µM	0.11µM	i	i
CCN(CC)c1nc2c(c(=O)[nH]c(=O)n2C)n1CCCc1ccccc1	i	?	i	i	i	i
Cn1c(=S)[nH]c2ccccc21	i	12.6µM	?	i	i	i
O=C(O)Cc1ccc(NC(=S)NCc2ccco2)cc1	i	i	i	i	i	i
Cc1oc2c(c1C(=O)N1CCC(C)CC1)C(=O)c1ccccc1C2=O	-46	7.9µM	?	i	i	nt
CCOC(=O)C(C)Sc1nc(-c2ccccn2)ncc1OC (stereo unspecified)	i	7.1µM	?	i	i	i
CC(C)c1ccc(C2c3c(oc4ccc(Cl)cc4c3=O)C(=O)N2CCCN2CCOCC2)cc1 (stereo unspecified)	nt	nt	nt	i	i	nt
SMILES	Coupling enz	RORgamma inh	VP16 counter	rTrxR1 inhibitor	TrxR1 substrate	GALK inh
O=C1/C(=C/c2ccncc2)Cc2ccccc21	nt	nt	nt	i	i	nt
Cc1ccc(O)c(NC(=S)NC(=O)c2ccccc2Cl)c1	i	3.55µM	12.6µM	i	i	i
CCC1=NN(C(=O)c2cccc([N+](=O)[O-])c2)C(O)(c2ccc(C)cc2)C1 (stereo unspecified)	i	5µM	5.6µM	i	i	i
CCN(Cc1ccccc1)C(=O)CCS(=O)(=O)c1cc(Br)cc2c1N(C(=O)C1CC1)CC2	nt	nt	nt	i	i	nt
S=C(NCc1ccc2c(c1)OCO2)NC1CC1	i	13µM	?	i	i	i
CCc1nnc(NC(=O)c2cc(-c3ccccc3)nn2-c2ccccc2)s1	i	10µM	?	i	i	i
COc1ccc(-c2csc(NC(=S)NC(=O)c3ccccc3)n2)cc1Br	i	i	i	i	i	i
